Assay outcomes as filed in PubChem.
An excerpt weighted towards active compounds, which were near 10% of everything screened.
SW480 rereplic: A quantitative high throughput screen for small molecules that induce DNA re-replication in SW480 colon adenocarcinoma cells | Potency, µM (highest dose often 46.1 µM), for the others: at the top dose re-replication activation, usual class: activators | 340,000 tested, 1.8% active | AID 624297, 2012 | SW480 DNA re-replication, Hoechst DNA content imaging, 48 h; further: % of control where 0% means no effect; nearly all actives have a fitted effect of over 55% in size
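Readout is total intensity of Hoechst-stained nuclei, excited at 405 nm and collected at 500-530 nm. Compound treatment lasted 48 hr at 37 C in 5% CO2 before staining.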
RORgamma inh: qHTS for inhibitors of ROR gamma transcriptional activity; AID 2551, 2010; Nuclear receptor ROR-gamma (Mus musculus), P51450; 310,000 tested, 5.4% active; Drosophila S2 Gal4-RORgamma UAS-luciferase reporter, 20 h; Potency, µM (doses to about 53.6 µM), for the others: top-dose activity change, negative = inhibition, usual class: inhibitors; further: on the % scale 0 is the no-effect control and ±100 the full control effect; nearly all actives have a fitted effect of over 60% in size
Target sequence (P51450 whole entry, looked up, the tested form may be a part): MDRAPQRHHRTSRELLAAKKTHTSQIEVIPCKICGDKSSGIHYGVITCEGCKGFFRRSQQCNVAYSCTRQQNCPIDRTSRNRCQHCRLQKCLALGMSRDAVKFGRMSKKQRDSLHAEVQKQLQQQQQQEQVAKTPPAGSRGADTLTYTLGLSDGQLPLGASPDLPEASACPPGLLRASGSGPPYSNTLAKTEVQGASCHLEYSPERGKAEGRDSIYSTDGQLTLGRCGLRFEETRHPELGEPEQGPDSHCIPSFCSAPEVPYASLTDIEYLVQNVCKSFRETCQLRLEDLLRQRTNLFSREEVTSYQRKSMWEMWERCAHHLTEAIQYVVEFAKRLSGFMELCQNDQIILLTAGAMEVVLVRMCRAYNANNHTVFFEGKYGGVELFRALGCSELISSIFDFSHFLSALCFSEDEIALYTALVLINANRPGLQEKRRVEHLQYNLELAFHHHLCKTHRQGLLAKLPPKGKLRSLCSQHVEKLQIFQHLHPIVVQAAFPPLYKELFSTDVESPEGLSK
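Luminescence from a UAS-regulated Photinus luciferase reporter in stably transfected Drosophila Schneider cells is measured; decreased signal marks ROR gamma inhibition. Fusion expression is induced by 700 uM copper sulfate for 20 hr.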
VP16 counter: VP16 counterscreen qHTS for inhibitors of ROR gamma transcriptional activity; Drosophila S2 Gal4-VP16 UAS-luciferase, luminescence, 20 h; Potency, µM (titrated, usually from 53.6 µM), for inactives: at the top dose activity, negative = inhibition, most hits filed as inhibitors; 310,000 tested, 3.5% active; AID 2546, 2010;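 further: Gal4-VP16 expression switched on by copper sulfate through the metallothionein promoter; on the % scale 0 is the no-effect control and ±100 the full control effect; nearly all actives have a fitted effect of over 50% in size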
MCF10A rereplic: A quantitative high throughput screen for small molecules that induce DNA re-replication in MCF 10a normal breast cells. AID 624296, 2012. MCF 10A DNA re-replication, Hoechst nuclear intensity, 48 h. 350,000 tested, 2.9% active. Potency, µM (series often up to 46.1 µM), for the others: top-dose activity, positive = re-replication, actives largely listed as activators; further: % of control where 0% means no effect; nearly all actives have a fitted effect of over 50% in size
ELG1 DNA repair: qHTS screen for small molecules that inhibit ELG1-dependent DNA repair in human embryonic kidney (HEK293T) cells expressing luciferase-tagged ELG1. HEK293T ELG1-luciferase reporter, luminescence, 16 h; DNA damage induced by 5-fluorouridine. Potency, µM (highest dose often 46.1 µM), for inactives: top-dose activity change, negative = inhibition, actives largely listed as inhibitors. 330,000 tested, 2.3% active; further: on the % scale 0 is the no-effect control and ±100 the full control effect; nearly all actives have a fitted effect of over 55% in size
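Luminescence from the luciferase reporter, measured 30 min after ONE-Glo reagent at room temperature, was the read-out. Beforehand, 2,000 cells per well were exposed for 16 hr at 37 °C to 5-fluorouridine together with compound or vehicle.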
* hit, by the source's call; ? = inconclusive; . = no result shown; [ ] = dose if it differs, or a comment. The call rests on the fitted dose curve; in most records, active means well fitted curve in the direction sought with a large enough effect; inconclusive means small, poorly fitted or top-dose-only effect, or another doubt; inactive means no such curve, though single readings can be large; an effect the other way counts as inactive or inconclusive. Potency means the concentration at half of the fitted maximal effect.

SMILES	SW480 rereplic	RORgamma inh	VP16 counter	MCF10A rereplic	ELG1 DNA repair
C(=N\Nc1nc(Nc2ccccc2)nc(Nc2ccccc2)n1)/c1cccnc1	-4%	?	?	?	6.5µM*
Cc1cccc(OCCN2C(=O)C(=O)c3cccc(C)c32)c1	-5%	3%	-5%	-1%	6%
CCOc1cc(N2CCOCC2)c(OCC)cc1NC(=O)c1cnccn1	0%	.	.	0%	10µM*
Cc1cc(Cl)ccc1OCC(=O)NNC(=O)C1CCN(c2ncnc3sc(C)c(C)c23)CC1	-7%	.	.	?	?
CCOc1cc(Br)cc(/C=N/NC(=O)c2cccnc2)c1O	?	0.79µM*	1µM*	?	?
CS(=O)(=O)c1cccc(C(=O)Nc2ccccc2Cc2ccccc2)c1	-5%	33%	1%	-4%	9%
CCCCN(C)CCCNC(=O)c1cc(=O)[nH]c2ccc(S(=O)(=O)N3CCCCC3C)cc12 (stereo unspecified)	8%	-10%	-4%	-3%	-6%
O=C(CSc1nc2ccccc2nc1SCC(=O)N1CCCCC1)N1CCCCC1	2%	2%	-8%	19%	16µM*
COC(=O)CNC(=O)C1(CC(C)C)C=CCN1C(=O)c1ccccc1 (stereo unspecified)	.	10%	26%	.	.
CC1(C)C2CCC1(CS(=O)(=O)Nc1ccc(S(=O)(=O)N3CCCCC3)cc1)C(=O)C2 (stereo unspecified)	?	?	-10%	2%	-12%
CCC(=O)NC(=S)Nc1ccc(NC(=S)NC(=O)c2ccc(C)cc2)cc1	-4%	?	2%	-16%	-4%
CCOC(=O)c1nnc(-c2ccc(C)cc2)nc1Oc1ccc(Cl)cc1Cl	-7%	-27%	?	?	26%
CCOCCCNC(=O)c1cc2c(s1)-c1ccccc1SC2	4%	-3%	1%	1%	14%
COc1ccc(CNc2nc3ccccc3n2CCN2CCOCC2)cc1	0%	-9%	-3%	?	-5%
CC(C)n1nc(C(=O)Nc2cccc(S(=O)(=O)N3CCCCC3)c2)c2ccccc2c1=O	-34%	.	.	4%	?
Cn1c(C(=O)O)c(S(=O)(=O)c2ccc(Cl)cc2)c2ccccc21	-5%	0%	-3%	0%	-5%
Cc1cc(C)n(-c2cccc3cccnc23)n1	-10%	-13%	-5%	-4%	8%
O=C(N/N=C/c1ccc(N2CCOCC2)cc1)c1cccs1	6.5µM*	?	-9%	3%	?
CCOc1ccccc1-c1cc(C(=O)N/N=C/c2ccc3c(c2)OCO3)c2ccccc2n1	5%	21%	10%	15%	?
CC(=O)Oc1c(-c2ccco2)oc2ccccc2c1=O	16µM*	13µM*	?	?	?
Cc1cccc(NC(=O)CSc2ncnc3sc(C)c(C)c23)n1	1%	16%	-12%	-20%	-19%
O=[N+]([O-])c1ccc(N2CCNCC2)cc1Sc1nc2ccccc2[nH]1	16µM*	-1%	-3%	4%	18%
COc1ccc(Cn2nnnc2CN2CCc3ccccc32)cc1	23µM*	-22%	4%	9%	11%
Cc1cnc(CNc2ncncc2-c2ccoc2)cn1	.	4%	3%	.	.
Cc1ccc(-c2ccc(/C=C3\SC(N4CCOCC4)=NC3=O)o2)cc1	18µM*	18%	-7%	23µM*	?
SMILES	SW480 rereplic	RORgamma inh	VP16 counter	MCF10A rereplic	ELG1 DNA repair
O=C(CN1CCOCC1)Nc1ncc(Cc2cccc(Cl)c2)s1	8.2µM*	-10%	-8%	?	5%
OCc1ccccc1SSc1ccccc1CO	?	.	.	18µM*	.
O=C(Nc1ccc(Br)cc1)c1ccc(F)c(S(=O)(=O)NCc2cccs2)c1	-3%	?	10µM*	?	?
Cc1sc(N/N=C/c2cccnc2)nc1-c1ccccc1	?	33%	-6%	?	-4%
COc1ccc(N2CCN(C(=O)CSc3ccccc3)CC2)cc1	1%	8%	16%	6%	.
CCOC(=O)Cc1csc(NC(=O)C(NC(=O)C2CCC(C)CC2)C(C)C)n1 (stereo unspecified)	6%	6%	2%	2%	8.2µM*
CC(=O)Nc1ccc(S(=O)(=O)NNC(=S)NCc2ccco2)cc1	5%	11µM*	-28%	?	12%
COc1ccc2nc(C)cc(SCC(=O)N/N=C/c3cccc4ccccc34)c2c1	4.6µM*	11µM*	-25%	3.7µM*	?
O=C1c2ccccc2C(=O)N1N(c1ccccc1)c1ccccc1	1%	.	.	-43%	.
CC(C)N(Cc1nc(-c2ccc3c(c2)OCO3)no1)Cc1nccn1C	4%	14µM*	-8%	0%	7%
CC(C)(C)c1cnnn1-c1ccc(/C=N/Nc2ccc([N+](=O)[O-])cc2)cc1	18µM*	?	-27%	?	?
N#CC1=C(S)N(c2ccc(F)cc2)C(c2ccco2)NC1=O (stereo unspecified)	?	?	-11%	8%	6%
CC(=O)N1CCC(C(=O)OCc2ccccc2F)(c2ccccc2)CC1	-10%	3%	-3%	0%	8%
COc1ccc(CNC(=O)CCN2C(=O)c3ccccc3C2=O)cc1OC	-31%	-14%	-5%	11%	17%
COc1ccccc1-c1nnc(NC(=O)c2ccc(S(=O)(=O)N(C)Cc3ccccc3)cc2)o1	21µM*	0.32µM*	0.0028µM*	?	?
COC(=O)Cc1ccc(NC(=S)NCc2ccccc2Cl)cc1	7%	?	?	18%	13%
CCOc1ccccc1OCCCC(=O)NNC(=O)c1cc(C)oc1C	-3%	.	.	3%	0%
Oc1c(N=NC(=S)Nc2ccccc2F)c2ccccc2n1Cc1ccc(F)cc1	0%	2.8µM*	3.5µM*	-5%	5.2µM*
O=C(NNC(=O)c1cc(-c2ccccc2)nc2ccccc12)Nc1cccc(Cl)c1	-4%	31%	0%	12µM*	?
Cc1cc(CNC(=O)c2cccc([N+](=O)[O-])c2C)c2ccccc2n1	13%	-26%	10µM*	-2%	?
CCc1ccc(C(=O)/C=C/Nc2ccc(S(=O)(=O)Nc3onc(C)c3C)cc2)cc1	13%	?	16µM*	26µM*	?
Cc1ccc(C)c2sc(NC(=O)c3ccc(N4C(=O)CCC4=O)cc3)nc12	-3%	0.2µM*	-19%	14%	-1%
